The record followed here is PubChem BioAssay AID1851 (National Center for Advancing Translational Sciences (NCATS), 2009).

Each structure is given as a SMILES string. The whole screen tested about 16,000 compounds, of which about 2,600 (16%) were called active. Roughly 20% stayed inconclusive and do not appear here. These entries were drawn from the full list. A number with no mark means an inactive call. The call rests on the fitted dose curve; in most records, active means well fitted curve in the direction sought with a large enough effect; inconclusive means small, poorly fitted or top-dose-only effect, or effect the other way; inactive means no such curve, though single readings can be large or run the other way.
On the % scale 0 is the no-effect control and ±100 the full control effect.

Chain of Cytochrome P450 2D6 (Homo sapiens) (P10635 whole entry, looked up): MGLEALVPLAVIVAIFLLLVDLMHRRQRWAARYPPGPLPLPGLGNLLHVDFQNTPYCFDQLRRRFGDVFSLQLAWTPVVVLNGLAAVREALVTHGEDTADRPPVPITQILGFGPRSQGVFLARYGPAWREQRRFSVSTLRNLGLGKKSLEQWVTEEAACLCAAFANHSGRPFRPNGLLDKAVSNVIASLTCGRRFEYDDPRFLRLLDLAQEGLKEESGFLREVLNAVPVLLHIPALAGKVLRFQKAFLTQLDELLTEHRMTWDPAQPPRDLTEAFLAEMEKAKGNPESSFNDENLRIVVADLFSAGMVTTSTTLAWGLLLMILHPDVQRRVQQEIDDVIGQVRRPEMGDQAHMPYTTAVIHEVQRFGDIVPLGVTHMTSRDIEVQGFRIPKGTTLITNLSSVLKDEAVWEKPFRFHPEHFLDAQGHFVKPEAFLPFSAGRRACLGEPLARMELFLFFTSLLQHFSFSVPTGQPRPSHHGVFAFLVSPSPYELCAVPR

This test deals with Cytochrome P450 2D6 (Homo sapiens) (UniProt P10635). Briefly: Cytochrome panel assay with activity outcomes. Conditions: recombinant CYP, pro-luciferin dealkylation, luminescence, p450-cyp2d6; series mostly up to 57.1 µM; activity, negative = inhibition: at the top concentration. As to the method:
The P450 gene superfamily is involved in the metabolism and clearance of xenobiotics. This assay used various human CYP P450 isozymes to measure the dealkylation of various pro-luciferin substrates to luciferin. The luciferin is then measured by luminescence after the addition of a luciferase detection reagent. Pro-luciferin substrate concentration in the assay was equal to its KM for its CYP P450 isozyme. Inhibitors and some substrates limit the production of luciferin, and decrease measured luminescence.
NCGC Assay Protocol Summary:
1, Reagent, 2 uL, Isozyme and Pro-Luciferin
2, Library compounds, 23 nl, 40 uM to 0.24 nM dilution series
3, Controls, 23 nl, Isozyme specific inhibitor
4, Reagent, 2 uL, NADPH regeneration solution
5, Incubation time, 60 min, Isozyme specific temperature
6, Reagent, 4ul, Detection reagent
7, Incubation time, 20 min, Isozyme specific temperature
8, Detection, 1 sec, ViewLux luminescent read
The luciferase-based P450-GloTM Screening Systems were obtained from Promega (Madison, WI) for CYP 1A2 (V9770), CYP 2C9 (V9790), CYP2 C19 (V9880), CYP 2D6 (V9890), and CYP 3A4 Luciferin-PPXE (V9910) and were adapted for 1,536-well microplates and an automated protocol. The control compounds furafylline for 1A2 (F124), sulfaphenazole for CYP 2C9 (S0758), ketoconazole for CYP 2C19 (K1003), quinidine for 2D6 (Q3625), and ketoconazole for 3A4 (K1003) were purchased from Sigma Aldrich (St. Louis, MO). Recombinant P450 enzymes were obtained from baculovirus constructs expressed in insect cells (BD/Gentest).
Medium-binding white solid Kalypsys plates used. Mixtures kept on ice. 1A2: 10 nM 1A2, 100 uM Luc-ME, 100 mM KPO4; 2C9: 10 nM 2C9, 100 uM Luc-H, 25 mM KPO4; 2C19: 5 nM 2C19, 10 uM Luc-H EGE, 50 mM KPO4; 2D6: 5 nM 2D6, 30 uM Luc-ME EGE, 100 mM KPO4; 3A4: 10 nM, 25 uM Luc-PPXE. All amounts are reflected in their final concentration, working concentration is 2x.
NADPH regeneration solution: 1.3 mM NADP+, 3.3 mM glucose-6-phosphate, 3.3 mM MgCl2, 0.4 U/mL glucose-6-phosphate dehydrogenase for all isozymes, 200 mM KPO4 for 3A4. Mixture prepared at RT but kept on ice during automated run.
RT incubation in auxilliary plate hotel for 1A2, 2D6, and 3A4; 37C for 2C9 and 2C19.
Keywords: P450, CYP1A2, CYP2C19, CYP2C9, CYP2D6, CYP3A4, Luciferase, MLSMR, MLSCN, NIH Roadmap, qHTS, NCGC
Turning to `COc1ccc(NC(=O)CSc2nnc(C3CC3)n2-c2ccccc2)cc1`, the “activity, negative = inhibition” value was -4.69%.

Regarding `CCOC(=O)c1ccccc1NC(=O)/C(C)=C/C(=O)O`, the “activity, negative = inhibition” value is 1.49%.

For `CC(=O)N1CCc2cc(S(=O)(=O)CCC(=O)Nc3c(C)n(C)n(-c4ccccc4)c3=O)ccc21`, the “activity, negative = inhibition” value was 9.42%.

In the case of `O=C(Nc1ccc2c(c1)OCCO2)c1cc2sccc2n1Cc1ccccc1`, the AC50 is 7.94 µM (active).

For `COC(=O)N1CCC2(CC1)CCN(c1ncccn1)CC2`, the “activity, negative = inhibition” value is 12.2%.

As to `C[C@@H](CCCCC(=O)Nc1ccc(C(F)(F)F)cc1)NCCc1cnc[nH]1`, the AC50 was 5.01 µM (active).

For `Cc1ccccc1OCC(=O)Nc1sc(C(=O)Nc2cccc(C)c2C)c(C)c1C#N`, the “activity, negative = inhibition” value was 24.8%.

`Oc1ccc(Cc2nccc3cc(O)c(O)cc23)cc1O`: the AC50 was 1.26 µM (active).

Consider `CC1=C(C(N)=O)C(c2ccccn2)n2nc(SCc3ccccc3Cl)nc2N1` (stereo not given), for which the “activity, negative = inhibition” value is -0.385%.

On to `Cc1ccccc1OCC(=O)OC1CCN(C)CC1`, for which the “activity, negative = inhibition” value was -4.3%.

Consider `COc1ccc(NC(=O)CSC2=NC(=O)CC(C)=N2)cc1`, for which the “activity, negative = inhibition” value is -4.11%.

Regarding `Cc1ccc(-n2c(-c3ccc(Br)cc3)c[n+]3c2CCc2ccc4cccnc4c2-3)cc1`, the AC50 is 1.41 µM (active).

Regarding `O=C1[C@H]2[C@H]3[C@H](O)[C@H](O)C/C(=N/OC[C@@H](O)COCc4ccco4)[C@H]3CC[C@@H]2C(=O)N1C1CCCCC1`, the activity, negative = inhibition was 2.44% [at 11.4 µM].

With `COc1cccc(Nc2ncc3nc(CCc4ccccc4)c(=O)n(Cc4cccs4)c3n2)c1`, the “activity, negative = inhibition” value is -5.85%.

Turning to `CCOc1cc(/C=N/NC(=O)CN2CCCCC2)ccc1OCc1ccccc1`, the “activity, negative = inhibition” value is -0.59%.

For `C/C(CCC(=O)OC[C@@H]1O[C@H](C#Cc2ccccc2)C=C[C@@H]1Oc1ccc(C)cc1)=N/OC[C@@H](O)[C@H]1O[C@H]2OC(C)(C)O[C@H]2[C@@H]1O`, the “activity, negative = inhibition” value was 14.6% [at 11.4 µM].

As for `COc1ccccc1CNC(=O)CCN1C(=O)COc2ccc(C)cc21`, the “activity, negative = inhibition” value was -7.37%.

On to `O=C(CCN1C(=O)/C(=C/c2cccc(Br)c2)SC1=S)NNC(=O)c1cccnc1`, for which the “activity, negative = inhibition” value is -8.93%.

Take `COc1ccc(-c2nn(-c3ccccc3)cc2/C=N/NC(=O)c2ccc3c(c2)OCO3)cc1`: the “activity, negative = inhibition” value is -26.4%.

With `CC(C)CCn1nnnc1C(c1ccc(F)cc1)N1CCN(C(=O)c2ccco2)CC1` (stereo not given), the AC50 is 14.1 µM (active).

For the compound `O=c1c(-c2cccs2)nc2cnc(Nc3ccccc3)nc2n1C[C@H]1CCCO1`, the “activity, negative = inhibition” value was 1.23%.

As for `O=C(CSc1nc2ccccc2o1)N1c2ccccc2Sc2ccc(Cl)cc21`, the “activity, negative = inhibition” value was 5.14%.

With `CCC(C(=O)Nc1cccc(C(F)(F)F)c1)c1ccccc1` (stereo not given), the “activity, negative = inhibition” value is -21.5%.

In the case of `CC(=O)NCCNc1ncncc1-c1ccccc1C`, the “activity, negative = inhibition” value is -17.1%.

On to `CCC(C)Nc1nc(OCC(F)(F)F)nc(OCC(F)(F)F)n1` (stereo not given), for which the “activity, negative = inhibition” value is 5.26%.

In the case of `O=[N+]([O-])c1ccccc1/C=N/n1c(COc2ccccc2)n[nH]c1=S`, the “activity, negative = inhibition” value was -29.2%.

For `O=[N+]([O-])C(/C=C(\Cl)[N+](=O)[O-])=C1N(Cc2ccc(Cl)nc2)CCN1Cc1ccc(Cl)nc1`, the AC50 is 15.8 µM (active).

In the case of `Nc1nonc1-n1nncc1-c1ccccc1`, the “activity, negative = inhibition” value is -15.6%.

As for `CCC(=O)N[C@@H]1CCc2cccc(OC)c2C1`, the “activity, negative = inhibition” value was 4.79%.

In the case of `Cc1cccc(CNc2ccnc(-c3ccc(C(=O)N(C)C)cc3)n2)c1`, the “activity, negative = inhibition” value is -6.1%.

As to `CCc1ccc(OCC(=O)NC(=S)Nc2ccc(C)cc2C)c(Br)c1`, the “activity, negative = inhibition” value is 3.53%.

For `O=c1nc2ccccc2c(NS(=O)(=O)c2ccc(Cl)cc2)n1-c1ccccc1`, the “activity, negative = inhibition” value is 10.2%.

As to `COc1ccc2c(c1)nc(SCC(=O)c1ccc(Br)s1)n2C`, the AC50 was 5.01 µM (active).

For the compound `O=C(Nc1cc(Sc2ccccn2)cc([N+](=O)[O-])c1)c1ccc([N+](=O)[O-])cc1`, the “activity, negative = inhibition” value was -16.7%.

Take `CCCc1nnc(SCC(=O)N2CCCCC2C)n1CC1CCCO1` (stereo not given): the “activity, negative = inhibition” value was 9.36%.

For the compound `CCOc1ccc(N(C(C)C(=O)NC(C)CC)S(C)(=O)=O)cc1` (stereo not given), the “activity, negative = inhibition” value is -68.4%.

Consider `Cc1ccc(C(OC(=O)c2ccco2)C(=O)NC2CCCCC2)cc1` (stereo not given), for which the “activity, negative = inhibition” value is -14.1%.

As to `Cc1cnc(CNc2ncnc3ccc(-c4ccccc4Cl)cc23)cn1`, the AC50 was 15.8 µM (active).

Regarding `Cc1cc(C)c(C#N)c(SCC(=O)C(C)(C)C)n1`, the “activity, negative = inhibition” value was -2.76%.

Take `CCC(C)NC(=O)NC(=O)N(C1CCCCC1)S(C)(=O)=O` (stereo not given): the “activity, negative = inhibition” value is 3.21%.

As to `CC12CCC(C(=O)O)(C/C1=N\O)C2(C)C` (stereo not given), the “activity, negative = inhibition” value was 14.5%.

Take `NS(=O)(=O)c1ccc(CNC(=O)/C=C/c2c(Cl)cccc2Cl)cc1`: the “activity, negative = inhibition” value is -21.5%.

For `Oc1c(Br)cc(CN(Cc2cc(Br)c(O)c(Br)c2)C2CCCCC2)cc1Br`, the AC50 was 2.51 µM (active).

On to `Cn1cccc1C(=O)N1CCC2(CC1)CN(c1cccc(-c3ccccc3)c1)C2`, for which the “activity, negative = inhibition” value is -4.41%.

For the compound `O=P(O)(COc1ccccc1)COc1ccccc1`, the “activity, negative = inhibition” value is 36%.

For `CC1=C(C(=O)OCc2ccccc2)C(c2cccnc2)c2c(n(C)c(=O)n(C)c2=O)N1` (stereo not given), the “activity, negative = inhibition” value is -24.1%.

For the compound `CN(Cc1ccco1)c1ncnc2ccc(-c3cccc(NS(C)(=O)=O)c3)cc12`, the AC50 is 20 µM (active).

As to `Cc1c(Br)cc(C(=O)NC2CCCCC2)c(C)c1C`, the “activity, negative = inhibition” value is -8.72%.

`CCC(=O)N(Cc1ccco1)c1nc(-c2ccccc2)cs1`: the “activity, negative = inhibition” value is -25%.

`O=C(O)C[C@H](Cc1ccccc1Cl)C(=O)O`: the activity, negative = inhibition is -0.233% [at 11.4 µM].
